# Assay results reported in PubChem BioAssay AID2125 (NMMLSC, 2009).
# Unmarked numbers belong to inactive results.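 How the source made its calls: active means combined score above 50, rising as EC50 falls below 10 µM and growth at top dose drops; inactive means the rest.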 Peptide text beside a SMILES is read from it. * marks the point of attachment. Cbz = O=C(OCc1ccccc1)*
# Tested on: YE3961
# Test: yeast strain panel proliferation effects – secondary panel, OD600, 26S proteasome disassembly project, profiling panel (AID 2125)
# Conditions: S. cerevisiae strain panel, growth OD600, 6-8 h, at 100 µM, hits give low values
row,SMILES,percent response (growth) [%]
1,CC(C)C[C@@H](C=O)NC(=O)[C@H](CC(C)C)NC(=O)[C@H](CC(C)C)NC(=O)OCc1ccccc1 (Cbz-Leu-Leu-Leu-aldehyde),59
2,CC(=O)N1C(=O)C(=C2C=C(C)OC(C)=C2)c2ccccc21,78.5
